# Source: PubChem BioAssay AID588453 (National Center for Advancing Translational Sciences (NCATS), 2011)
# Where “and” joins values, the source holds several entries; their conditions need not be identical. Equal values may be shown once. The campaign covered roughly 390,000 compounds. About 4,000 (1%) were called active. Another 4% or so got no clear call; they are omitted. Calls come from the whole dose curve; as a rule, active = well fitted inhibition curve with a large enough effect; inconclusive = small, poorly fitted or top-dose-only effect; inactive = no such curve, though single readings can be large or run the other way. Only a selection was taken, and actives are over-represented in it overall. More than one record can exist for a structure, and the calls need not agree.
# Target: Thioredoxin reductase 1, cytoplasmic (Rattus norvegicus) (UniProt O89049)
# Assay: qHTS Assay for Inhibitors of Mammalian Selenoprotein Thioredoxin Reductase 1 (TrxR1): qHTS; note: nearly all actives have a fitted effect of over 65% in size
# Details: recombinant rTrxR1, NADPH fluorescence consumption, selenite substrate; series mostly up to 114 µM; activity change, negative = inhibition: at the top concentration
# Method in brief: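 Rat TrxR1 (90 nM in the dispensed reagent) was pre-reduced with 400 uM NADPH for 5 min at room temperature, then incubated with compound for 15 min. After 400 uM selenite was added, NADPH fluorescence (Ex 340/Em 450 nm) was followed for 8 min.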
# % is set by controls: 0 for no effect and ±100 for the full control effect; potency is the fitted concentration of half-maximal effect.
# Thioredoxin reductase 1, cytoplasmic (Rattus norvegicus), sequence (O89049 whole entry, looked up): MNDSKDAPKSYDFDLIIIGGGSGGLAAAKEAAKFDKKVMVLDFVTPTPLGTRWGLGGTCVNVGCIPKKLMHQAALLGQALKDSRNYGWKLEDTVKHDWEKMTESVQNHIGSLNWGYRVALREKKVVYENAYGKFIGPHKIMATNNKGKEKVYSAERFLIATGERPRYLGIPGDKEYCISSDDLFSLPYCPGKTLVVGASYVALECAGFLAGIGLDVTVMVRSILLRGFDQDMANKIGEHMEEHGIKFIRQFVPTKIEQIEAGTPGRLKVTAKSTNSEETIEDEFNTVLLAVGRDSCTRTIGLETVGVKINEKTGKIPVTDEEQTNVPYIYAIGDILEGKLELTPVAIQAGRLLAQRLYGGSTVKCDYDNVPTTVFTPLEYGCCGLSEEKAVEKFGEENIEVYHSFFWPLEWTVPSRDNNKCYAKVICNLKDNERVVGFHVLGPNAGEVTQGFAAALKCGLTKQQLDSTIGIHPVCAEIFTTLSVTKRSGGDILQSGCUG
Compound,"activity change, negative = inhibition",Potency
Cc1nc2sc(C)c(C)n2c(=O)c1S(=O)(=O)NCCc1ccc(Cl)cc1,17.8% (inactive),–
Cc1ccc(C)c(Cn2c(CCCNC(=O)C3CCCCC3)nc3ccccc32)c1,2.37% (inactive),–
COc1ccc(N2C(=O)CS(=O)(=O)C23C(=O)N(Cc2ccc(C)cc2)c2ccccc23)cc1Cl (configuration not stated),23.5% (inactive),–
CCc1ccccc1NC(=O)c1ccc2nc(CCc3ccccc3)oc2c1,34.5% [at 57.1 µM] (inactive),–
Cc1ccc(OCC(=O)Nc2cccc3c2CCCC3)cc1C,–,inactive
CCOC(=O)c1nnn(CC(=O)NC(=O)Nc2ccccc2F)c1C(=O)OCC,-3.22% (inactive),–
CCC1CCCCN1S(=O)(=O)c1ccc(NC(=O)c2cc(=O)c3ccccc3o2)cc1 (configuration not stated),16.9% (inactive),–
CC(C)(C)OC(=O)N(Cc1ccco1)S(=O)(=O)c1ccccc1Br,-3.07% (inactive),–
COCCNC(=O)CSc1nc(-c2ccccc2)[nH]c1-c1ccc(C)cc1,13.8% (inactive),–
Cc1ccc(CNC(=O)CCNS(=O)(=O)c2ccc3c(c2)oc(=O)n3C)cc1,5.75% (inactive),–
Cc1cccc([C@H]2[C@@H]3C=CC[C@@H](C)[C@@H]3C(=O)N2Cc2ccccc2)c1,1.61% (inactive),–
Cc1cc2c(cc3c(SCc4nc(-c5ccccc5)oc4C)nnc(C)n32)o1,6.82% (inactive),–
CCOc1ccc(C2CC(=O)c3c([nH]c(C(=O)OCc4ccccc4)c3C)C2)cc1 (configuration not stated),23% (inactive),–
Cc1csc(NCC(=O)c2c[nH]c3ccccc23)n1,11.7% (inactive),–
COc1ccc(Cc2nnc(SCC(=O)c3cccc([N+](=O)[O-])c3)n2C)cc1,–,79.4 µM (active)
O=C(OCCN1C(=O)c2ccccc2C1=O)Oc1ccccc1,29.4% (inactive),–
COC(=O)C1=C(C)N(C)C(C)=C(C(=O)OC)C1c1cccc(Br)c1,15.4% [at 57.1 µM] (inactive),–
Cc1noc(C)c1NC(=O)Nc1ccc2c(c1)C(=O)N([C@H](C)CO)C[C@H](C)[C@@H](CN(C)C(=O)Nc1ccc(C(F)(F)F)cc1)O2,-11.5% (inactive),–
Fc1ccc(CSc2nc(NCc3ccccc3)c3ccccc3n2)cc1,17.9% [at 57.1 µM] (inactive),–
Cn1cnc([N+](=O)[O-])c1Sc1n[nH]c(N)n1,–,12.6 µM (active)
CC(C)(C)c1ccc(C(=O)C[n+]2cccc3cc(Cl)ccc32)cc1,6.36% (inactive),–
COc1ccc(CC(=O)NCc2nnc(SCC(=O)Nc3nccs3)n2C)cc1,9.52% (inactive),–
CC(Nc1ccc(-c2nc(-c3ccco3)no2)cc1[N+](=O)[O-])c1ccccc1 (configuration not stated),–,44.7 µM (active)
Cc1ccccc1C(CC(=O)c1cccs1)C(C#N)C#N (configuration not stated),–,10 µM (active)
CCOc1ccc(NC(=O)c2ncoc2-c2ccco2)cc1,7.87% [at 57.1 µM] (inactive),–

Compound,"activity change, negative = inhibition",Potency
CCN1CCN(c2ccc(/C=C/c3ccnc4ccccc34)cc2)CC1,14.8% (inactive),–
O=S(=O)(Nc1ccc2nc(-c3ccco3)[nH]c2c1)c1ccccc1,–,56.2 µM (active)
O=C1C=CC(=O)N1c1ccc(N2CCCCC2)cc1,–,0.708 µM (active)
Cc1ccccc1CN1C[C@@H]2C[C@@H](c3ccc4nsnc4c3)N3CCC[C@@]23C1=O,-29.8% (inactive),–
Cc1ccc(C2C=C(c3ccc(Cl)cc3)Nc3nc(NC(=O)CCC(=O)O)nn32)cc1 (configuration not stated),-15.9% [at 57.1 µM] (inactive),–
Cc1ccc(OCCn2c(CNc3ccccc3C)nc3ccccc32)cc1,14.2% (inactive),–
CN(C(=O)CC1C(=O)NCCN1Cc1ccc2ccccc2c1)C1CCOCC1 (configuration not stated),–,39.8 µM (active)
COC(=O)c1ccc(NC(=O)CSc2n[nH]c(-c3ccccc3)n2)cc1,14.1% [at 57.1 µM] (inactive),–
Cc1ccc(Cc2cnc(N)s2)o1,–,22.4 µM (active)
Cc1cc(C)nc(NNC2=CC(=O)CC(C)(C)C2)n1,–,14.1 µM (active)
O=C(Nc1ccc(Cl)cc1)c1cnn2c1NC(=C1CC1)C=C2C(F)F,11.1% (inactive),–
O=C(Cn1ncc2c3ccccc3n(Cc3ccccc3)c2c1=O)NC1CCCCCC1,4.59% (inactive),–
Cc1ccc(C)c(N2CCN(C(=O)Cc3c(C(=O)O)c(C)cn3C)CC2)c1,19.2% [at 57.1 µM] (inactive),–
COc1ccc(CNC(=O)CS(=O)Cc2nc(-c3cccc(C)c3)oc2C)cc1 (configuration not stated),-11.3% (inactive),–
CC1CN(C(=O)N2CCC(C(=O)NCc3ccco3)CC2)c2cc(Cl)ccc2O1 (configuration not stated),16.6% (inactive),–
CCC(=O)Nc1ccc2nc(SCC(=O)N3CCc4ccccc43)sc2c1,1.52% (inactive),–
O=C(COc1ccccc1Cl)Nc1ccc2nc(SCC(=O)N3CCCC3)sc2c1,25.8% (inactive),–
Cc1ccc(-c2nn(-c3cccc(F)c3)cc2CNCCc2ccncc2)o1,-6.48% (inactive),–
COc1ccc2[nH]c3c(c2c1)CCN(C(=O)CCC1CCCC1)C3c1ccc(F)cc1 (configuration not stated),10.3% (inactive),–
Cc1ccc2nc(NC(=O)c3nc(SCc4ccccc4F)ncc3Cl)sc2c1,31.9% (inactive),–
CCN(CC)c1ccc(/C=C/c2c(C)cnc3ccc(C)cc23)cc1,9.41% (inactive),–
CCOc1ccc(C2c3[nH]c4ccccc4c3CCN2Cc2cccn2-c2ncccn2)cc1 (configuration not stated),-8.64% (inactive),–
CSc1ncc(Cl)c(C(=O)Nc2ccc(S(=O)(=O)N3CCCC(C)C3)cc2)n1 (configuration not stated),20.8% (inactive),–
CCOC(=O)c1ccc(N2C(=O)CC(N3CCC(C(=O)OCC)CC3)C2=O)cc1 (configuration not stated),-18.9% (inactive),–
CN(CCC#N)c1ccc(C=O)cc1,6.49% (inactive),–

Compound,"activity change, negative = inhibition",Potency
O=C(NC1CC(=O)N(c2ccc(Cl)cc2)C1)C1CCCC1 (configuration not stated),2.69% [at 57.1 µM] (inactive),–
CC(C)(C)c1ccc(S(=O)(=O)Nc2ccc(O)c(Sc3nc4ccccc4s3)c2)cc1,13.8% (inactive),–
Cc1cccc(C(CC(=O)NCC2(c3ccccc3)CCCC2)c2ccccc2)c1O (configuration not stated),14.6% (inactive),–
COc1ccc(CNC(=O)CC2Oc3ccc(C)cc3NC2=O)cc1 (configuration not stated),5.11% (inactive),–
CCOc1ccc(NC(=O)Cn2c(=O)n(CCCC(=O)NCc3ccc4c(c3)OCO4)c(=O)c3ccccc32)cc1,14% (inactive),–
CCOC(=O)Nc1ccc2c(c1)N(C(=O)CN1CCN3CCCC3C1)c1ccccc1CC2 (configuration not stated),-5.17% (inactive),–
COc1ccccc1N1CCN(C(=O)C2Cc3ccccc3CN2C(=O)c2ccco2)CC1 (configuration not stated),1.63% (inactive),–
O=C(c1ccc(Br)cc1)N(Cc1cccs1)c1ccc(F)cc1,14.5% (inactive),–
CCOc1ccc(CNC(=O)c2cc(-c3ccc(Cl)s3)nc3ccccc23)cc1,35.6% (inactive),–
Cc1cccc(Cn2c(=O)n(CCC(=O)NCCc3ccc(Cl)cc3)c(=O)c3sccc32)c1,7.89% (inactive),–
COc1cccc(CNC(=O)c2ccc3c(Cl)c4c(nc3c2)CCCC4)c1,39.5% (inactive),–
CCN(CC)S(=O)(=O)c1nnc(NC(=O)COc2ccccc2Cl)s1,3.5% (inactive),–
CN(Cc1ccco1)S(=O)(=O)c1nnc(NC(=O)c2ccccc2)s1,–,inactive and 17.8 µM (active)
Cc1ccc(S(=O)(=O)N(C)C)cc1NC(=O)C1Cc2ccccc2CN1C(=O)c1ccco1 (configuration not stated),–,39.8 µM (active)
CCOc1ccc(NC(=O)CCc2c(C)nn(-c3ccc(N4CCCC4)nn3)c2C)cc1,17.2% [at 57.1 µM] (inactive),–
Cc1cccc(-n2ncc(Cl)c(Cl)c2=O)c1,–,44.7 µM (active)
CCc1ccc(S(=O)(=O)c2nnn3c2nc(N2CCN(CC)CC2)c2sccc23)cc1,27.1% (inactive),–
Cc1ccc(C)c2sc(NC(=O)c3ccc(S(=O)(=O)N4CCCC4)cc3)nc12,29.7% [at 57.1 µM] (inactive),–
O=C(CC1N=C2c3ccccc3N=C(SCc3ccc(F)cc3)N2C1=O)NCc1cccs1 (configuration not stated),1.84% [at 57.1 µM] (inactive),–
COc1ccc(C(C[N+](=O)[O-])n2nc(C)cc2C)cc1 (configuration not stated),–,8.91 µM (active)
CCCCOc1ccc(CN2C(=O)C(=O)c3cc(Br)cc(C)c32)cc1OC,-11.8% (inactive),–
COC(=O)c1cc(NC(=O)c2cnc(SC)nc2-c2ccccc2)cc(C(=O)OC)c1,7.82% [at 57.1 µM] (inactive),–
N#C/C=C(/c1ccc(F)cc1)N1CCOCC1,12.6% (inactive),–
Cc1nnc(SCC(=O)NNC(=O)c2ccc(Cl)cc2)n1CC1CCCO1 (configuration not stated),14.4% [at 57.1 µM] (inactive),–
COc1ccccc1-n1c(-c2cc(-c3ccco3)[nH]n2)n[nH]c1=S,–,44.7 µM (active)

Compound,"activity change, negative = inhibition",Potency
CCOc1ccc(C(C)=O)cc1COC(=O)CN1C(=O)NC2(CCCC2)C1=O,–,28.2 µM (active)
COc1ccc2c(c1)CCc1c(C(=O)N3CCCC3)noc1-2,–,35.5 µM (active)
CC1=Nc2cc(C(=O)NCc3ccc(C)cc3)ccc2Sc2ccc(Cl)cc21,24.3% [at 57.1 µM] (inactive),–
Cc1ccccc1CN1CCC(CNC(=O)c2c(C)oc3ncnc(N4CCCCC4)c23)CC1,16.4% (inactive),–
CC(C)(C)n1ncc2c(=O)n(Cc3ccc(C(=O)c4ccccc4)cc3)cnc21,22.2% (inactive),–
Cc1ccc(S(=O)(=O)N(Cc2nc(-c3ccc(Cl)cc3)no2)C2CCCCC2)cc1,32.3% (inactive),–
CCOC(=O)c1scc(-c2ccccc2)c1S(=O)(=O)Nc1ccccc1F,8.78% [at 57.1 µM] (inactive),–
Cc1ccc(C=O)cc1Cl,27.3% (inactive),–
CCOC(=O)c1c(NC(=O)CCl)sc(C(=O)N(CC)CC)c1C,–,31.6 µM (active)
Cc1ccc(CCNC(=O)c2ccc(CS(=O)(=O)Cc3cccc(C)c3)o2)cc1,4% [at 57.1 µM] (inactive),–
CCn1cc(C(=O)NCc2ccccc2)c(=O)c2cc(S(=O)(=O)N3CCCCC3)ccc21,24.3% (inactive),–
C=CCSc1nnc(N2C(=O)C(O)=C(C(=O)c3ccco3)C2c2ccc(F)cc2)s1 (configuration not stated),–,28.2 µM (active)
O=C(CSc1ccc(-c2cccs2)nn1)Nc1ccccc1F,45.6% [at 57.1 µM] (inactive),–
O=C(NCc1ccccc1Cl)c1cccn1-c1nnc(N2CCCCC2)s1,-0.494% [at 57.1 µM] (inactive),–
Cc1nn(C)c2c1c(C(F)(F)F)cc(=O)n2C(C)C(=O)NCc1ccc(Cl)cc1 (configuration not stated),2.18% [at 57.1 µM] (inactive),–
COc1ccccc1NC(=O)/C=C/C(N)=O,–,12.6 µM (active)
Cc1cccc(NC(=O)COC(=O)c2ccccc2OCc2cccc(Br)c2)c1,11.2% (inactive),–
C[C@H](CO)N1C[C@H](C)[C@H](CN(C)C(=O)Nc2ccc(C(F)(F)F)cc2)Oc2c(NC(=O)c3ccncc3)cccc2C1=O,–,56.2 µM (active)
CCOc1ccc(C2C(=O)N(C3CCCCC3)CC(=O)N2CCC2=CCCCC2)cc1OC (configuration not stated),–,inactive
O=S(=O)(NCCCN1CCOCC1)c1ccc(F)c(Cl)c1,12% (inactive),–
O=C(NCCS(=O)(=O)N1CCN(c2ccc(F)cc2)CC1)c1ccccc1Br,15.9% [at 57.1 µM] (inactive),–
CCn1c(CNc2ccc(OC)cc2)nnc1SCC(=O)c1ccc(OC)cc1,-11.4% (inactive),–
